Consider 56 compounds from PubChem BioAssay AID588850 (Sanford-Burnham Center for Chemical Genomics, 2011).

Hit rate of the full screen: of about 360,000 compounds, about 3,100 (0.86%) were called active. This is one part of a sample in which actives are shown more often than they occur. A number with no mark means an inactive call.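 The calls were made as follows: active = at least 50% inhibition at 5 µM, scaled per plate between neutral and stimulator controls; inactive = the rest.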

A short description of the assay: inhibitors of PAF-induced NF-kB signaling, primary screen, cell-based, GFP fluorescence, uHTS (AID 588850).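 Also: PAF is a Pseudomonas aeruginosa culture filtrate used as stimulus; plate controls were PAF-stimulated DMSO wells for no effect and unstimulated DMSO wells for full effect.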 Conditions: KKLEB NF-kB-GFP reporter, GFP fluorescence overnight, at 5 µM, hits give high values.
What is called inhibition is the relative decrease from the control value, in per cent. On to `COc1ccc(NC(=O)COC(=O)C2COc3ccccc3O2)cc1` (stereo unspecified), for which the inhibition was 4.2%.
Consider `O=C(CN1CCOCC1)N1CCCc2c1c(=O)oc1ccc(OCc3ccccc3)cc21`, for which the inhibition was -14.3%.
As to `O=C(c1cnn(-c2ccc(Cl)cc2)c1)c1ccccc1O`, the inhibition is -14.6%.
`COc1ccc(C(C#N)=C2C=CC(=NO)c3ccccc32)cc1`: the inhibition was 84.7% (active).
As for `COCOCCn1cc(CN2CCS(=O)(=O)N(Cc3ccc(-c4ccc(OC)cc4)cc3)C(CC(C)C)C2=O)nn1` (stereo unspecified), the inhibition is -5%.
In the case of `FC(F)Oc1ccc(NC(=S)NCc2ccco2)cc1Cl` it was -1.9%; in that of `O=C(Nc1ccc2oc(-c3ccc4ccccc4c3)nc2c1)c1cccs1`, 51.3% (active); in that of `c1ccc(-n2cccc2)c(N2CCCCC2)c1`, 5.6%.
With `O=C(Nc1ccc(C(=O)N2CCOCC2)cc1)Nc1cccc(C(F)(F)F)c1`, the inhibition was 55.4% (active).
In the case of `COC(=O)c1cc(C(=O)N(Cc2ccccc2)c2ccccn2)cc([N+](=O)[O-])c1` it was 5%; in that of `Cc1ccc(/C=N/NC(=O)CSc2nc3ccccc3o2)cc1`, -2.1%.
On to `CCOC(=O)C1(C)CCCN(C(=O)c2ccc(N(C)C)cc2)C1` (stereo unspecified), for which the inhibition is -1.1%.
`Oc1c(Cl)cc(Cl)c(Cl)c1Cc1c(O)c(Cl)cc(Cl)c1Cl`: the inhibition was 65.4% (active).
`CCC(C)[C@H]1COCCS(=O)(=O)N1Cc1ccc(C)cc1` (stereo partly specified): the inhibition was -9.6%.
As to `CCOC(=O)c1c(C)[nH]c2c1-c1ccccc1C(=O)C2=O`, the inhibition is 86.7% (active).
In the case of `CSCC[C@H](NC(=O)NC1CCCC1)C(=O)O` it was -10.3%; in that of `Cn1c(=O)c2c(ncn2CC(=O)N/N=C/c2cn[nH]c2-c2ccc(F)cc2)n(C)c1=O`, -32.9%; in that of `COc1ccc(CCNC(=O)Nc2ccc3c(c2)c(=O)n(C)n3C)cc1OC`, 14.5%.
As to `C=CCN1C=C(C(=O)c2ccccc2)C(=O)CC1`, the inhibition is 3.5%.
For the compound `CCOc1ccc(CCN2C(=S)N([C@@H](CC(C)C)CN3CCC[C@@H]3CN3C(=S)NC[C@@H]3Cc3ccc(O)cc3)C[C@@H]2CC(C)C)cc1`, the inhibition is 13.3%.
In the case of `Cc1cc2c3ccccc3[nH]c(=O)n2n1` it was -16.8%; in that of `COc1cccc(N2CCN(CC(=O)Nc3ccnn3C3CCCC3)CC2)c1`, -19%; in that of `CC(C)c1ccc(CC(=O)N2CCC2(C)C(=O)NS(=O)(=O)c2ccc(C(C)(C)C)cc2)cc1` (stereo unspecified), 3.4%.
Consider `Cc1ccc(NC(=O)NC(=O)CSc2nnc(-c3ccc(OC(F)F)cc3)n2N)c(C)c1`, for which the inhibition is -26.2%.
The figure for `Cc1ccc(C2(C)NC(=O)N(CC(=O)Nc3ccccc3C(=O)N3CCCCC3)C2=O)cc1` (stereo unspecified) is -4.5%; for `CCCCC(CC)CNCc1cccn1CCN1CCOCC1` (stereo unspecified) it is -18.7%.
In the case of `CC(=O)NS(=O)(=O)c1ccccc1` it was 10.6%; in that of `C#CCN(C[C@H]1[C@H](OC(=O)NC2CCCC2)[C@H](OC(=O)NC2CCCC2)C[C@H]2C(=O)N(c3ccccc3)C(=O)[C@@H]12)S(=O)(=O)c1ccc(C)cc1`, 15.8%; in that of `CC(C#N)(NC(=O)CN1CCN(S(=O)(=O)c2cc(C(F)(F)F)ccc2Cl)CC1)C1CC1` (stereo unspecified), 17.9%.
With `NCCCCC(C(=O)O)N(C(=O)OCc1ccccc1)C(=O)OCc1ccccc1` (stereo unspecified), the inhibition was 1.1%.
The figure for `COc1ccccc1C(=O)Nc1cccc(C(=O)N2CCOCC2)c1` is -3.8%; for `O=c1[nH]c(CCl)nc2cc(-c3ccc(Cl)cc3)sc12` it is 7.1%; for `Cc1ccc(S(=O)(=O)CCC(=O)OCC(=O)N(C)Cc2ccccc2)cc1` it is 7.6%.
Turning to `CCCCC(=O)Nc1c2c(nn1-c1ccc([N+](=O)[O-])cc1)CS(=O)(=O)C2`, the inhibition is 5.8%.
In the case of `CN(C(=O)CCN1C(=O)/C(=C/c2ccccc2F)SC1=S)C1CCS(=O)(=O)C1` (stereo unspecified) it was -14.9%.
In the case of `CC(C)c1ccc2c(c1)c(SC(C)(C)C)c(CC(C)(C)C(=O)O)n2Cc1ccc(Cl)cc1` it was 63.4% (active).
In the case of `COc1ccc(-c2cc(C(=O)NCCCN3CCCC3=O)c3ccccc3n2)cc1OC` it was -14%; in that of `O=C1CCC(Cc2ccccc2)N1` (stereo unspecified), 11.2%; in that of `Cc1c(Nc2nc3ccccc3nc2NS(=O)(=O)c2cccs2)c(=O)n(-c2ccccc2)n1C`, 9.5%.
Consider `Cc1ccc(Cc2cnc(N)s2)o1`, for which the inhibition was 4.4%.
The figure for `O=C1Nc2ccccc2/C1=C/c1ccnc2ccccc12` is 50.5% (active).
With `Cc1nc(C(F)(F)F)ccc1C(=O)N1CCC1(C)C(=O)NS(=O)(=O)c1ccc(F)cc1F` (stereo unspecified), the inhibition was 0.2%.
Turning to `O=C(Nc1cccc2ccccc12)c1[nH]c(-c2ccccc2)c2c1C(=O)N(C1CC1)C2=O`, the inhibition was 63.7% (active).
As to `CC1CN(c2cc(=O)n(-c3cccc(Br)c3)c(=O)[nH]2)CC(C)O1` (stereo unspecified), the inhibition is -24.9%.
In the case of `Cc1cc(Br)ccc1NC(=O)CN(C)C(=O)CN1C(=O)NC2(CCCC2)C1=O` it was -8.9%; in that of `COc1ccc2c(c1OC)C(=O)OC2Nc1nc(-c2ccccc2)cs1` (stereo unspecified), 88.8% (active); in that of `CN(CC(=O)Nc1ccc(OC(F)(F)F)cc1)C(=O)C1CCC1`, 6.5%.
In the case of `COc1cccc(CC(=NO)c2cccc(OC)c2)c1` it was 11.3%; in that of `COc1ccc(Cl)cc1NS(=O)(=O)c1cccc(C(=O)NCC2CCCO2)c1` (stereo unspecified), -16.2%; in that of `CCn1c(SCC(=O)NC2CC2)nnc1-c1ccccc1OC`, -0.4%.
In the case of `CC1(C)CCSC(/C=C/c2ccccc2)=N1`, the inhibition is 55.9% (active).
Take `O=C(CNS(=O)(=O)c1cccc(C(F)(F)F)c1)Nc1ccccc1F`: the inhibition is -4.7%.
The figure for `COC(=O)c1ccc(C(=O)Nc2cc(Cl)ccc2Cl)cc1NC(=O)c1ccccc1C` is 54% (active).
For `NS(=O)(=O)c1ccc(CCNC(=O)CCCn2c(SCC(=O)N3CCCC3)nc3ccsc3c2=O)cc1`, the inhibition is -8.6%.
Regarding `CC1(C(=O)Nc2cccnc2)Cc2c(-c3ccccc3)ccnc2O1` (stereo unspecified), the inhibition is 14.4%.
In the case of `O=c1c(/C=N/O)coc2ccc(Cl)cc12` it was 0.9%.
